High-throughput results as filed in PubChem.
NPR1 antag = antagonists of human natriuretic peptide receptor Npr1; Potency, µM (highest dose often 46.3 µM), most hits filed as inhibitors; HEK293 hNpr1 GloSensor cGMP, ANP-stimulated luminescence; P16066; AID 1347048; actives 1.6% (n = 76,000); calls by dose curve; also: nearly all actives have a fitted effect of over 60% in size
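HEK293 cells stably expressing human Npr1 and cGMP GloSensor pGS-40F, loaded 2 h with 2% GloSensor reagent, given compound 30 min at room temperature. Luminescence read before and 20 min after 0.1 nM hNppA.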
3T3 cytotox = kills NIH 3T3 cells. actives 4.3% (n = 94,000). Potency, µM (titrated, usually from 96.7 µM), actives largely listed as inhibitors. AID 1345082. NIH 3T3 viability, CellTiter-Glo ATP luminescence, 48-72 h; also: nearly all actives have a fitted effect of over 55% in size
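Cells were seeded at 400 per well, treated with pin-transferred compound, and kept 48 or 72 hr at 37 °C before CellTiter-Glo addition and luminescence imaging of cellular ATP.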
HEK293 tox = cytotoxic compounds in HEK 293 cells | HEK 293 viability, ATP luminescence (CellTiter-Glo), 48-72 h | Potency, µM (highest dose often 115 µM), actives largely listed as inhibitors | actives 6.6% (n = 94,000) | AID 1345083; also: nearly all actives have a fitted effect of over 60% in size
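Read-out: CellTiter-Glo ATP luminescence. Cells: HEK 293, 250 cells/well. Exposure: 48 or 72 hr, 37 degree Celsius.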
GPT2 inhibitor = GPT2 alanine aminotransferase inhibition. Q8TD30. Recombinant GPT2, coupled pyruvate oxidase/HRP Amplex Red fluorescence. Potency, µM (top dose mostly 57.7 µM), actives largely listed as inhibitors. actives 0.25% (n = 100,000). AID 1671188; also: nearly all actives have a fitted effect of over 60% in size
Target sequence (Q8TD30 whole entry, looked up): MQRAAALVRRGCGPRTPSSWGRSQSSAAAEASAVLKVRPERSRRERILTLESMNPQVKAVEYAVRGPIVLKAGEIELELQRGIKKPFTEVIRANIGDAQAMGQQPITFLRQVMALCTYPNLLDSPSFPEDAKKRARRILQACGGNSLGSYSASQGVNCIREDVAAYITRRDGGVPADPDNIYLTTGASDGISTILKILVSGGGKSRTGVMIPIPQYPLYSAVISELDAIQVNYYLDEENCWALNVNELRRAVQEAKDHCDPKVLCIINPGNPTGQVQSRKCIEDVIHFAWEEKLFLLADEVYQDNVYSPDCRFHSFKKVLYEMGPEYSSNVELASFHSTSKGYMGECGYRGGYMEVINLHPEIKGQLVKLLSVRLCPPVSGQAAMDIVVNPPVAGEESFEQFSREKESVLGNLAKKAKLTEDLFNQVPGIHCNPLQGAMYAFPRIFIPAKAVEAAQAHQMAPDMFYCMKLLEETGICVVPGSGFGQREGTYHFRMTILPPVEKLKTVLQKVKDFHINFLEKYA
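Fluorescence of coupled pyruvate oxidase/HRP/Amplex Red system (50uM Amplex, 30 min, dark) reports pyruvate formed by GPT2. Enzyme reaction: 10ng/uL GPT2, 2mM L-alanine, 250uM a-KG, 30 min room temperature, pH 7.5; 50uM AOA control.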
FLuc inh = Photinus pyralis luciferase inhibition. P08659. purified P. pyralis luciferase, luminescence, biochemical. Potency, µM (top dose mostly 115 µM), usual class: inhibitors. actives 2.5% (n = 76,000); also: nearly all actives have a fitted effect of over 65% in size
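Purified P. pyralis luciferase (10nM final) in 50mM Tris acetate pH 7.5, 10mM Mg acetate, 0.01% Tween-20, 0.05% BSA with 10uM D-luciferin and 10uM ATP. Compounds titrated qHTS. Luminescence imaged on CCD.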
Of the large screens only hits and unclear results are named; the others gave an inactive call. Most compounds without a hit are left out; they make up all but 10% or so of the library. Unless noted, calls follow the shape of the dose curve; as a rule, active = well fitted curve in the direction sought with a large enough effect; inconclusive = small, poorly fitted or top-dose-only effect, or another doubt; inactive = no such curve, though single readings can be large; an effect the other way counts as inactive or inconclusive.

Cc1c(NCc2cccnc2)cccc1C(=O)N1CCC2(CCNCC2)CC1	none
N#Cc1cccc(NC(=O)c2cccc(CN3CCN(CCO)CC3)c2)c1	HEK293 tox inconclusive
COc1ccc(CN2CCC(O)(c3csc(CN4CC[C@@H](O)C4)n3)CC2)cc1	none
COc1ccc(CC(=O)NC2CCN(c3nc4ncccc4o3)CC2)cc1	none
COC(=O)CNC(=O)C1CCCN1Cc1ccc(-c2cncnc2)cc1 (stereo unspecified)	3T3 cytotox inconclusive (no result: NPR1 antag, FLuc inh)
Cc1nnc2ccc(N3CCN(C(=O)c4ccccc4F)CC3)nn12	none (no result: NPR1 antag, GPT2 inhibitor, FLuc inh)
CSc1cccc(NC(=O)N2CCC(c3cc(-c4cccc(C)c4)n[nH]3)CC2)c1	3T3 cytotox 18µM, HEK293 tox 45µM, GPT2 inhibitor inconclusive
O=C(c1ccccc1F)N1CCn2c(nnc2C2CC2)C1	none (no result: NPR1 antag, FLuc inh)
COc1ccccc1CN1CCC[C@H]1c1nc(-c2ccc(F)cn2)no1	HEK293 tox 18µM
Cc1nn(-c2ccccc2)c(C)c1[C@@H]1C=C[C@@H](NC(=O)c2ccc(N(C)C)cc2)C1	NPR1 antag inconclusive, 3T3 cytotox inconclusive, HEK293 tox 71µM, FLuc inh inconclusive
COCCn1c2c(c(=O)n1-c1ccccc1)CCN(C(=O)c1ccccc1)C2	3T3 cytotox inconclusive
O=C(NCCc1ccccc1)N1CC(Oc2ccccc2-c2nc(-c3ccccc3)no2)C1	3T3 cytotox 28µM, HEK293 tox 22µM, FLuc inh inconclusive
CC(C)N1C(=O)C2(CCCCC2)C1C(=O)NCCCN1CCCc2ccccc21 (stereo unspecified)	3T3 cytotox inconclusive, HEK293 tox 79.4µM
O=C(NCCC1CCN(C(=O)Nc2cc(F)ccc2F)CC1)c1cccc(F)c1	HEK293 tox inconclusive
Cc1ccc(C(=O)N2CCN(c3nccc(Nc4ccccc4Cl)n3)CC2)cc1	3T3 cytotox inconclusive, HEK293 tox 22µM (no result: NPR1 antag, FLuc inh)
Cc1noc(C)c1Cc1ccc(C(=O)N2CCC3(CC2)CC(Cc2ccc(F)cc2)CCO3)o1 (stereo unspecified)	3T3 cytotox inconclusive, HEK293 tox 28µM (no result: NPR1 antag, FLuc inh)
COc1ccc(Nc2ccnc(N3CCN(C(=O)c4ccccc4Cl)CC3)n2)cc1	3T3 cytotox inconclusive, HEK293 tox 40µM (no result: NPR1 antag, FLuc inh)
COc1ccc(CNC(=O)Cn2c(N3CCc4ccccc4C3)nc(C)cc2=O)cc1	3T3 cytotox inconclusive, HEK293 tox inconclusive
Cc1ccc(NC(=O)N2CCC(c3cc(-c4cccc(C)c4)n[nH]3)CC2)cc1	3T3 cytotox inconclusive, HEK293 tox inconclusive
Cc1ncoc1C(=O)N1CCC(c2noc(-c3ccccc3)n2)C1 (stereo unspecified)	HEK293 tox inconclusive
O=C(Cc1ccc(F)cc1)N1CCN(c2nccc(Nc3ccccc3F)n2)CC1	3T3 cytotox 18µM, HEK293 tox 18µM (no result: NPR1 antag, FLuc inh)
CCOc1ccccc1C(=O)Nc1cccc(-c2nnc3n2CCCC3)c1	3T3 cytotox 40µM, HEK293 tox inconclusive
Cc1ccccc1C(=O)N1CCCN(C)c2ccccc21	3T3 cytotox inconclusive, HEK293 tox inconclusive
O=C(CN1C(=O)NC2(CCS(=O)(=O)CC2)C1=O)NC1CCCCC1	none
O=C1CCCCC(CNC(=O)c2cncc(Br)c2)N1 (stereo unspecified)	HEK293 tox inconclusive
COC(=O)CNC(=O)C1CCCN1C(=O)c1cccc(-c2cccnc2)c1 (stereo unspecified)	HEK293 tox inconclusive (no result: NPR1 antag, GPT2 inhibitor, FLuc inh)
CCc1ccc(NC(=O)c2ccc3c(c2)N(CC)C2CCCCCN2C3=O)cc1 (stereo unspecified)	3T3 cytotox 28µM, HEK293 tox 18µM, FLuc inh inconclusive
CC(C)CN1C[C@@H](C(=O)O)C[C@@H](C(=O)NCc2ccccn2)C1	none
COCCN1Cc2ccc(NCc3ccccc3)nc2C(C)(C(=O)NCc2ccccc2)C1 (stereo unspecified)	3T3 cytotox 45µM, HEK293 tox 50µM
O=C(NCCCc1ccccc1)C1CCN(Cc2ccccc2-c2ccccc2F)CC1	3T3 cytotox inconclusive, HEK293 tox 22µM (no result: NPR1 antag, GPT2 inhibitor, FLuc inh)
